Assay results published in the supplement of paper PMC11732987, “Enantioselective OTUD7B fragment discovery through chemoproteomics screening and high-throughput optimisation” (Communications Chemistry, 2025).

What was measured:
Experiment in all cases: log2 ratio of Biotin-Ahx-Ub-VS probe labelling (fragment/DMSO); higher = less target engagement (more negative = stronger competition), active = hit call of the paper (q ≤ 0.05, log2 ratio ≤ -1)
Details in all cases: compound concentration: 200 uM; treatment time: 3 h
USP19 = target: T1, USP19 (UniProt O94966)
T1 sequence (whole entry): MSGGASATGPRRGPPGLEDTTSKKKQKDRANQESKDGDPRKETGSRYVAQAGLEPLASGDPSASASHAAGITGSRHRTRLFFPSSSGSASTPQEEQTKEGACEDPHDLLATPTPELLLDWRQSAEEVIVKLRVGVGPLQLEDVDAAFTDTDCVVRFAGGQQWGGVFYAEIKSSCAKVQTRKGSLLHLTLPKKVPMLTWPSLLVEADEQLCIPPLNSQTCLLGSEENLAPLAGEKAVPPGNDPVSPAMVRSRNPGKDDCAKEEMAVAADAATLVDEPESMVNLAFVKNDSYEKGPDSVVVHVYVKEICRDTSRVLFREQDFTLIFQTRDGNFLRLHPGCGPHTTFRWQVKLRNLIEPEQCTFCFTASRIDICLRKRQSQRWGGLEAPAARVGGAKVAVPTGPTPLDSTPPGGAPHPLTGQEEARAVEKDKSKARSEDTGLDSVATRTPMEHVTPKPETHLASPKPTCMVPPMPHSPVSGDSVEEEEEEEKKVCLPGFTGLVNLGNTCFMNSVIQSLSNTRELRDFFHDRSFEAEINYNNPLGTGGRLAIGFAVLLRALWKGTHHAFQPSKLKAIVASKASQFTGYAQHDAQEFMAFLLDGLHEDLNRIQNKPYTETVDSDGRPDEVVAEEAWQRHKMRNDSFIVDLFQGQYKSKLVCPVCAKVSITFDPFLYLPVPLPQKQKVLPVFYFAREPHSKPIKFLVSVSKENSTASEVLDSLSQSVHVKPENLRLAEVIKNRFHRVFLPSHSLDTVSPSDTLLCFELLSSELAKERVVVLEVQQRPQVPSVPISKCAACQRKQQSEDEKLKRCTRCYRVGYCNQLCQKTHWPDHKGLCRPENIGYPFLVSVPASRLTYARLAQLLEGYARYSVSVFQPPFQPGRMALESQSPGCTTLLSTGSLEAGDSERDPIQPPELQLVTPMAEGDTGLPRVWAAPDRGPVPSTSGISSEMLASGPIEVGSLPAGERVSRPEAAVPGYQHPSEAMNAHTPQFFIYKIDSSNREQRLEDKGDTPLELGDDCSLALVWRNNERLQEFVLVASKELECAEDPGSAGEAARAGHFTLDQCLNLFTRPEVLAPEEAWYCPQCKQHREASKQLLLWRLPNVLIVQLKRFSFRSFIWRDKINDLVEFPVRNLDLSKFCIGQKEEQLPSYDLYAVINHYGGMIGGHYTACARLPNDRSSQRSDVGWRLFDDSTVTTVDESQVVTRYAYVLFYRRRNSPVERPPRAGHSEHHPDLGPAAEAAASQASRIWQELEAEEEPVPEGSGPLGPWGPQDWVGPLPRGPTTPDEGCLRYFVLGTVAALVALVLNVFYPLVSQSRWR
Summary of the method: (§1)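 Fragment (200 µM) or vehicle was incubated for 3 h with triplicate HEK293T lysate samples of 495 µg, which were then treated with Biotin-Ahx-Ub-VS at 0.5 µM final for 1 h. Labelled DUBs were enriched on NeutrAvidin, digested with LysC and trypsin, and analysed by diaPASEF LC-MS/MS. Values are average log2 fragment/vehicle ratios from an unpaired t-test on global-median-normalised Spectronaut label-free quantities, using proteins with ≥2 unique peptides.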

USP22 = target: T2, USP22 (UniProt Q9UPT9)
T2 sequence (whole entry): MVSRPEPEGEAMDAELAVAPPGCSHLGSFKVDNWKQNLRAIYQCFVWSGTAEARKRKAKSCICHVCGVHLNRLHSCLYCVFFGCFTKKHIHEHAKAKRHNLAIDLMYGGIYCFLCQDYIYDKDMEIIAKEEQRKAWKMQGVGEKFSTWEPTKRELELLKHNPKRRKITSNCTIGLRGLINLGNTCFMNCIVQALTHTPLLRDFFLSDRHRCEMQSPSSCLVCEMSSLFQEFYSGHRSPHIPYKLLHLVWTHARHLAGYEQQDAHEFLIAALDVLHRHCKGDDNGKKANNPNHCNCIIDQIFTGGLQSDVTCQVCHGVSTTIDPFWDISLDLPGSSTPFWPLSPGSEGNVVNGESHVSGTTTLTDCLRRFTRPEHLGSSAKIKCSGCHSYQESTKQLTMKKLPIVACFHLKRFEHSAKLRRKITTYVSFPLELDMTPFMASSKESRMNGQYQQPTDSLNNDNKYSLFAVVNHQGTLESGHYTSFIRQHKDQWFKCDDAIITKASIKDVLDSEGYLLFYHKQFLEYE
Summary of the method: as §1

USP24 = USP24 (UniProt Q9UPU5)
Chain of USP24 (Q9UPU5 whole entry): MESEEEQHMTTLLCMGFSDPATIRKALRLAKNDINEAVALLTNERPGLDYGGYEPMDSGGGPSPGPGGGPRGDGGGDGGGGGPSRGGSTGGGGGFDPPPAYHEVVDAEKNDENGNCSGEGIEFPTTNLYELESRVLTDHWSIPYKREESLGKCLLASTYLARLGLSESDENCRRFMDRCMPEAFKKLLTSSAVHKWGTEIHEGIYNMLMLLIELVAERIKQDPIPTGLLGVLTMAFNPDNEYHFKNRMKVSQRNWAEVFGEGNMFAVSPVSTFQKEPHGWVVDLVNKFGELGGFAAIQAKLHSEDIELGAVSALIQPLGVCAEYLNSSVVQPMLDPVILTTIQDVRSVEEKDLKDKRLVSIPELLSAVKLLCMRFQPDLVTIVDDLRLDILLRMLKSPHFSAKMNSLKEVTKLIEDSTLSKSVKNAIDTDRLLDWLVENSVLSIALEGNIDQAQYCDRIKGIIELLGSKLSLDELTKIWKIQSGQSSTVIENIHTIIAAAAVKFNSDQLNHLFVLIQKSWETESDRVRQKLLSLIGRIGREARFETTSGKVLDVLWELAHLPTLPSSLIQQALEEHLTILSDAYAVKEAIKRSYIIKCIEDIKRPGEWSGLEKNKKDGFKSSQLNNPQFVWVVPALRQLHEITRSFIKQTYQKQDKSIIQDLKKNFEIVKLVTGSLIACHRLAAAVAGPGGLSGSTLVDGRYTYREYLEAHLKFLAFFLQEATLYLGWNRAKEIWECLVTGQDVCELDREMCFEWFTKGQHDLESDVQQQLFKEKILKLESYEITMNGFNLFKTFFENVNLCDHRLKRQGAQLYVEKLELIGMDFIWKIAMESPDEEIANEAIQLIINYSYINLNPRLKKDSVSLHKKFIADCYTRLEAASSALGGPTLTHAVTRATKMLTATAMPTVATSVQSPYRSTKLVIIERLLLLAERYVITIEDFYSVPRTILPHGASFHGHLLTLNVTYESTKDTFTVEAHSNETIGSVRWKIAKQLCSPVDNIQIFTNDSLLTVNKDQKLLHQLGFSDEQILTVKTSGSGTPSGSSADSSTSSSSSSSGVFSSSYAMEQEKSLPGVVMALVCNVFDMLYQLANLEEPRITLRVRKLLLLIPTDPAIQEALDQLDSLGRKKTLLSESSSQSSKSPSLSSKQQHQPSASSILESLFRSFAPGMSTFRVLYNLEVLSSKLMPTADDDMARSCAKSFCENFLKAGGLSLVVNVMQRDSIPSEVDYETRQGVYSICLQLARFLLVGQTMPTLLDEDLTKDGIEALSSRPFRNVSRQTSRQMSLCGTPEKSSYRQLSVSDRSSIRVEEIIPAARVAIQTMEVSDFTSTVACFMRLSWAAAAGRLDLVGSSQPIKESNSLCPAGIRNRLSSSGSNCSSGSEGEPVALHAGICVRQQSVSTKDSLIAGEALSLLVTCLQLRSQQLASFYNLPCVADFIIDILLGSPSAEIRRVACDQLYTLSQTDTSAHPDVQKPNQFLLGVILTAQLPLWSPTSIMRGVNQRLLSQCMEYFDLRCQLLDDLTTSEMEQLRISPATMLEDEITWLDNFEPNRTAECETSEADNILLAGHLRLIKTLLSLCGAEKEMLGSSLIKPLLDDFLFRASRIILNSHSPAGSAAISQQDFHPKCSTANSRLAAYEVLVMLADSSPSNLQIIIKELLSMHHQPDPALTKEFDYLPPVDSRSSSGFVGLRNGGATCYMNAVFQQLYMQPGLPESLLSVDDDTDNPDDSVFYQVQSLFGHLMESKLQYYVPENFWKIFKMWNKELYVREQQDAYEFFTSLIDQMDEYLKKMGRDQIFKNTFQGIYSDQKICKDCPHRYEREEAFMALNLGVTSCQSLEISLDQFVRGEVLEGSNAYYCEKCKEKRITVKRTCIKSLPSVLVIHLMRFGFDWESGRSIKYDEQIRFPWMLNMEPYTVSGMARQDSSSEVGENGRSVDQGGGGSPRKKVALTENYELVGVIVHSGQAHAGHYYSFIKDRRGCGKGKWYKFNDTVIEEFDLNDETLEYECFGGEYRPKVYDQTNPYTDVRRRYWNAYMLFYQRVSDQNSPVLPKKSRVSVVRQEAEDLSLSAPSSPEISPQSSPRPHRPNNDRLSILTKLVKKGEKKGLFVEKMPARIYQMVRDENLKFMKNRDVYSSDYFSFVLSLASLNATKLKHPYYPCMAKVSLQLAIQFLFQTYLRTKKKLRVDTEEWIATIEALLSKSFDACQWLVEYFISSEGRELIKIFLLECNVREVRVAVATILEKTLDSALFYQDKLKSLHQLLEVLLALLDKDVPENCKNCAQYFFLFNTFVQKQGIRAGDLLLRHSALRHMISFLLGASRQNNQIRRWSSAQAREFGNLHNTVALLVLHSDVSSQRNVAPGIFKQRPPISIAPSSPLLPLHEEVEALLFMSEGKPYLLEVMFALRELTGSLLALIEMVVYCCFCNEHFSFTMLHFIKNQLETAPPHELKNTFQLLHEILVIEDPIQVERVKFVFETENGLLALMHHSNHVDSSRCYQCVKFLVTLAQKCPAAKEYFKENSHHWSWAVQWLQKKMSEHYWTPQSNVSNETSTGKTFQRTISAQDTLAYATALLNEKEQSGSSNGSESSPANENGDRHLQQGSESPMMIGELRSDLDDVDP
Summary of the method: as §1

USP25 = target: T3, USP25 (UniProt Q9UHP3)
T3 sequence (whole entry): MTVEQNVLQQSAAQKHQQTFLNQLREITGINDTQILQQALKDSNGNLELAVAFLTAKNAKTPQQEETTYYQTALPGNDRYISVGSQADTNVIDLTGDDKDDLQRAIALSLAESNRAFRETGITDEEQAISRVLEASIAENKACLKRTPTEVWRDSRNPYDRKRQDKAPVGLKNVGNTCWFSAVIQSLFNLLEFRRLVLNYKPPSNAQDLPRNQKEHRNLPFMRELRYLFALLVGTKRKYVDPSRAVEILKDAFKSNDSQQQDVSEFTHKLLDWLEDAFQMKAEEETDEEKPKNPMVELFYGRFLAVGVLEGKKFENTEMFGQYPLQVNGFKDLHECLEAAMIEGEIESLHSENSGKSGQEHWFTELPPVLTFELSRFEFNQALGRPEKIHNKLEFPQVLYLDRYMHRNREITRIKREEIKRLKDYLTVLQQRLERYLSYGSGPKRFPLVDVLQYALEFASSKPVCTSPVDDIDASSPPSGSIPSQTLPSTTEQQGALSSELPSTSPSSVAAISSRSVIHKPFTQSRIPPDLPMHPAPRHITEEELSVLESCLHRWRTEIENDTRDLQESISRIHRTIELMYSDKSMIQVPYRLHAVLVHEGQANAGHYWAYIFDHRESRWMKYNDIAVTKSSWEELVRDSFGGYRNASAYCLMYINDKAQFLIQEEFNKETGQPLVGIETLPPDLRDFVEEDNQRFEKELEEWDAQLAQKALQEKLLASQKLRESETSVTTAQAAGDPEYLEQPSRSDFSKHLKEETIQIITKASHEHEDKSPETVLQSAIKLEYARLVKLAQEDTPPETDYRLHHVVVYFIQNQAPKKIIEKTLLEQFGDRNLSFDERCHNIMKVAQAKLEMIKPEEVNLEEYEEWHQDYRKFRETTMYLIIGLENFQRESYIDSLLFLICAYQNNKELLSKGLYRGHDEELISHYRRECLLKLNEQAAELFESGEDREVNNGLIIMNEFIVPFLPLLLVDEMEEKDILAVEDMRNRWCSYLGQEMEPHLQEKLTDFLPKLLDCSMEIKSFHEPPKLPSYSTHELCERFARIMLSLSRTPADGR
Summary of the method: as §1

USP28 = target: T4, USP28 (UniProt Q96RU2)
T4 sequence (whole entry): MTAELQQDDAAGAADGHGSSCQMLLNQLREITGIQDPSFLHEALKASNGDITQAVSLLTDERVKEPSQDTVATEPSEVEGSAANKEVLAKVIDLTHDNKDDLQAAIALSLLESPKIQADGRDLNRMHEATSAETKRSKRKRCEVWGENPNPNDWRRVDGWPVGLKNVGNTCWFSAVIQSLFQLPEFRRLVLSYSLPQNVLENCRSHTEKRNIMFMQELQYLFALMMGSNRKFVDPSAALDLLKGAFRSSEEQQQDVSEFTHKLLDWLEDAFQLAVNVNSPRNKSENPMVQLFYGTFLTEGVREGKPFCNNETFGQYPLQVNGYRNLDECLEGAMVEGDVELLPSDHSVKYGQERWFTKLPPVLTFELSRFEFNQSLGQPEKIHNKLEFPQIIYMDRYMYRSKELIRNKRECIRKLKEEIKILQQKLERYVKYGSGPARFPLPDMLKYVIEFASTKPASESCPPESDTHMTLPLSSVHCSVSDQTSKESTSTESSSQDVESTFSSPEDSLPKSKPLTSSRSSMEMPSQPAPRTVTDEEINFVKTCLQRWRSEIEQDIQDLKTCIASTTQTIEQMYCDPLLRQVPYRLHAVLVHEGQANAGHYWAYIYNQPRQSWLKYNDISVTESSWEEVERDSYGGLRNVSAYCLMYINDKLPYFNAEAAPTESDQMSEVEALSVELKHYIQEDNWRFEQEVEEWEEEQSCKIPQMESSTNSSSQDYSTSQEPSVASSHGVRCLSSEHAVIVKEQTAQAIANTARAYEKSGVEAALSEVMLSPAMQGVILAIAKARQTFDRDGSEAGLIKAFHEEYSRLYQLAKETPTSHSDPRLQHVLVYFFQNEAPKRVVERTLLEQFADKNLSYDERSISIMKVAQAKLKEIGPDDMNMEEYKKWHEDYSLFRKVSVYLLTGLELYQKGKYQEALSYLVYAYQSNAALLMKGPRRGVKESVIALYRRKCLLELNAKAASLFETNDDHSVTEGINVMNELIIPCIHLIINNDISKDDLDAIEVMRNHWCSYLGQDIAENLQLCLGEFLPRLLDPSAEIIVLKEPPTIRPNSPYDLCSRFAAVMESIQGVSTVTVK
Summary of the method: as §1

Measured: log2 ratio of Biotin-Ahx-Ub-VS probe labelling

Cc1ccc(-c2nnc(C)[nH]2)c(NC(=O)CCl)c1
inactive: USP19 0.0362 | USP22 0.0459 | USP24 -0.204 | USP25 -0.734 | USP28 -0.643
